This is an account of results in PubChem BioAssay (Tox21).

SMILES strings stand for the structures. Inconclusive results are not listed. The source made the active and inactive calls. Calls follow the shape of the dose curve; as a rule, active = well fitted cell-killing curve with a large enough effect in the repeat runs; inconclusive = weak or mixed curves, or effect the other way; inactive = flat fitted curve, though single readings scatter.
% is scaled to controls: 0 for no effect and ±100 for the full control effect.

A short description of the test: qHTS assay to identify small molecule antagonists of the estrogen related receptor signaling pathway with the pleiotropic PPARgamma coactivator (PGC) cell viability counter screen (AID 1224822). The note with it: ERR/PGC reporter cell line viability counter screen; series mostly up to 92.2 µM; viability change, negative = cytotoxic: at the top concentration. In a few lines:
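Cytotoxicity in the PGC/ERR cell line is assessed with CellTiter-Fluor, read as fluorescence intensity 30 min after reagent addition, following 17.5 h compound treatment at 37 C.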
(In qHTS, concentration-response curves come from the screen itself.)
In the case of `CC(O)(CS(=O)(=O)c1ccc(F)cc1)C(=O)Nc1ccc(C#N)c(C(F)(F)F)c1` (centres undefined), the “viability change, negative = cytotoxic” value is -3.29% [at 46.1 µM] (inactive).
As for `CCCCOC(=O)c1ccccc1C(=O)OCc1ccccc1`, the figure is -5.88% (inactive); as for `c1cc2ccc3cccc4ccc(c1)c2c34`, 15% (inactive); as for `CC(C)(C)C(O)C(Oc1ccc(Cl)cc1)n1cncn1` (centres undefined), -7.01% (inactive).
